Screens from PubChem BioAssay.
Hits are enriched below; roughly 9% of the tested compounds scored in any of these assays.
G9a inh – G9a (human) methyltransferase inhibition; G9a H3K9 monomethylation, AlphaScreen, 2 h; Potency, µM (top dose mostly 102 µM), inactives show at the top dose activity, negative = inhibition, usual class: inhibitors; 350,000 compounds, 8.8% hits; AID 504332; also: % is scaled to controls: 0 for no effect and ±100 for the full control effect; nearly all actives have a fitted effect of over 75% in size
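G9a (20 nM) was preincubated 15 min with compound, then reacted 2 h at room temperature with 500 nM biotin-H3K9 peptide and 20 µM SAM. Monomethyl-H3K9 detected by AlphaScreen using anti-H3K9me1 antibody.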
JMJD2A Tudor inh – JMJD2A Tudor domain (human) inhibition. Potency, µM (titrated, usually from 114 µM), for the others: at the highest dose activity change, negative = inhibition, hits mostly inhibitors. 390,000 compounds, 4.4% hits. AlphaScreen JMJD2A-Tudor / H3K4me3 peptide binding. O75164; also: % is scaled to controls: 0 for no effect and ±100 for the full control effect; nearly all actives have a fitted effect of over 50% in size
HP1b binding inh – inhibitors of HP1-beta chromodomain binding to methylated histone tails | P83916 | AlphaScreen HP1-beta / biotin-H3K9me3 peptide binding | Potency, µM (highest dose often 114 µM), for the others: at the highest dose activity change, negative = inhibition, actives largely listed as inhibitors | 390,000 compounds, 0.56% hits | AID 540317; also: nearly all actives have a fitted effect of over 70% in size
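HP1-beta protein (50 nM final) preincubated 30 min at room temperature with biotinylated H3(1-18)K9me3 peptide (50 nM) in PBS pH 7.4, 0.01% Tween-20, then compound added for 30 min. AlphaScreen streptavidin donor/nickel chelate acceptor beads (10 ug/mL final), 30 min dark, luminescence read.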
12-LOX inh – blocks human arachidonate 12S-lipoxygenase | P18054 | purified 12hLO, xylenol orange hydroperoxide absorbance | Potency, µM (series often up to 108 µM), inactives show at the highest dose activity change, negative = inhibition, actives largely listed as inhibitors | 580,000 compounds, 1.1% hits | AID 1671190; also: % is scaled to controls: 0 for no effect and ±100 for the full control effect
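Purified human 12hLO at 150 nM in 25 mM Hepes, 0.01% Triton X-100, pH 7.0, preincubated 15 min at room temperature with compound. Reaction started with 40 uM arachidonic acid, 30 min at room temperature. Hydroperoxide measured by Fe-xylenol orange, 573/405 nm absorbance ratio.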
BAZ2B block – blocks human BAZ2B; AlphaScreen BAZ2B-H3K14Ac peptide displacement; Potency, µM (highest dose often 114 µM), inactives show at the top dose activity change, negative = inhibition, most hits filed as inhibitors; 360,000 compounds, 4.4% hits; AID 504333; also: % is scaled to controls: 0 for no effect and ±100 for the full control effect; nearly all actives have a fitted effect of over 60% in size
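BAZ2B (50 nM) with biotin-H3(5-23)K14Ac peptide (50 nM) in PBS pH 7.4, 0.01% Tween-20, preformed 30 min, then compound 30 min at room temperature; top concentration 110uM. AlphaScreen streptavidin donor/nickel chelate acceptor beads (10 ug/mL final), 20 min dark, signal read.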
PLK1 PBD block – inhibitors of human PLK1 polo-box domain binding; P53350; Plk1 PBD binding of FITC phosphopeptide, fluorescence polarization; Potency, µM, for inactives: max response, negative = inhibition, hits mostly inhibitors; 360,000 compounds, 2.8% hits; also: series mostly up to about 57 µM; % is scaled to controls: 0 for no effect and ±100 for the full control effect; nearly all actives have a fitted effect of over 65% in size
Active calls of the source: *; ? = inconclusive; . = no result shown; [ ] = dose if it differs, or a comment. Calls follow the shape of the dose curve; as a rule, active = well fitted curve in the direction sought with a large enough effect; inconclusive = small, poorly fitted or top-dose-only effect, or another doubt; inactive = no such curve, though single readings can be large; an effect the other way counts as inactive or inconclusive. Potency is read from the fitted curve at half-maximal effect.

SMILES	G9a inh	JMJD2A Tudor inh	HP1b binding inh	12-LOX inh	BAZ2B block	PLK1 PBD block
CN1CCc2c(sc(NC(=O)Cc3ccc(F)cc3)c2C(N)=O)C1	3%[59 µM]	-12%	24%	10%	-4%	-15%
Cc1cc(NS(=O)(=O)c2ccc(OCCNS(C)(=O)=O)cc2)no1	-3%[12.7 µM]	-11%	25%	-13%	-1%	-2%
Cc1ccc(Nc2nc(-c3ccccc3)c(CC(=O)O)s2)cc1	45µM*	2%[11.4 µM]	-23%	?	-27%	?
O=C(CNc1ccc(C(F)(F)F)cc1[N+](=O)[O-])OCC(=O)c1ccccc1	?	-35%	-21%	151%	-38%	-1%
CCc1ccc(CNc2ncncc2-c2nc(-c3ccccc3)no2)cc1	.	.	.	42%	.	.
Fc1ccc(Nc2nc(N/N=C/c3ccco3)nc(N3CCCCC3)n2)cc1	40µM*	?	-9%	-11%	?	-4%
C[C@H]1COc2cc(Br)ccc2S(=O)(=O)N1Cc1cn(CCC2OCCO2)nn1	.	.	.	32%	.	.
Cc1ccc(-c2ccc(CCC(=O)O)n2-c2ccc(C(=O)O)cc2)cc1	32µM*	-17%	22%	-13%	?	-5%
NNc1nc2c(F)cccc2s1	?	89µM*	?	?	50µM*	-7%
CC1CCN(S(=O)(=O)c2ccc(S(=O)(=O)N3CCN4CCCC4C3)cc2)CC1 (stereo not given)	1%	.	.	.	6%	.
O=C1/C(=C/c2ccc([N+](=O)[O-])cc2)C=C(c2ccccc2)N1c1ccccc1	?	-26%	-5%	-14%	-26%	-22%
S=C(NCCc1ccccc1)NCCc1ccccc1	-1%[59 µM]	-20%	11%	50µM*	-7%	-7%
Cc1cc(C=C(C#N)C#N)c(C)n1-c1ccccc1	-50%	-14%	11%	-28%	-4%	1%
O=C(O)CCc1ccc(S(=O)(=O)Nc2ccc3c(c2)CCC3)cc1	.	.	.	5%	.	.
O=C(COC(=O)c1ccccc1Br)Nc1ccc(F)cc1	-28%	10%	52%	-2%	-1%	0%
COc1ccc(O)c(/C=N/Nc2nc(C)cc(-c3ccccc3)n2)c1	.	35µM*	?	-29%	.	2%
Cn1c(/C=N/NC(=O)c2ccccc2)nc2ccccc21	?	89µM*	19%	-3%[57.4 µM]	-22%	1%
CCOc1ccccc1C1CC(=O)NC(SCC(=O)Nc2nccs2)=C1C#N (stereo not given)	14µM*	-15%	34%	-35%	-12%	-6%
O=C1CC(N2CCN(c3ccc(F)cc3)CC2)C(=O)N1Cc1ccccc1 (stereo not given)	23%	-17%	45%	12%	?	4%
Cc1cc(OCC(O)CN2CCc3ccccc3C2)cc(C(C)C)c1 (stereo not given)	-7%[2.33 µM]	0%	41%	?	4%	3%
Cc1onc(-c2ccc(Cl)cc2)c1-c1ccnc(SCC(=O)Nc2ccc(C(C)C)cc2)n1	13%	-21%	15%	82%	0%	-9%
CCOc1cccc(N2C(=O)CC(N(CCc3ccc(OC)c(OC)c3)C(=O)CC)C2=O)c1 (stereo not given)	-2%[59 µM]	1%	11%	?	-10%	-6%
CCOc1ccc(-c2nnc3ccc(SCc4ccc(C(=O)OC)o4)nn23)cc1	11µM*	-36%	12%	?	3%	-9%
CC(C)[C@@H]1NC(=O)c2cc([N+](=O)[O-])cc(I)c2OCC[C@@H](C(N)=O)NC(=O)[C@H](CCC(=O)O)NC1=O	45µM*	-15%	29%	?	?	-1%
Cc1ccc(NC(=O)CN2C(=O)S/C(=C\c3ccc(-c4cccc(C(=O)O)c4C)o3)C2=O)cc1C	18µM*	18µM*	35µM*	?	16µM*	19µM*
SMILES	G9a inh	JMJD2A Tudor inh	HP1b binding inh	12-LOX inh	BAZ2B block	PLK1 PBD block
Cc1ccc(F)c(Nc2ncnc3c2oc2ccccc23)c1	.	.	.	4.5µM*	.	.
O=C1NC(=Nc2ccc(O)cc2)S/C1=C/c1ccco1	?	-28%	-15%	?	-13%	-11%
CN(C)c1ccc(/C(=N\O)c2ccccc2)cc1	14µM*	50µM*	-35%	?	-10%	-6%
COc1ccccc1N1CCN(C(CNS(=O)(=O)c2cccs2)c2cccnc2)CC1 (stereo not given)	50µM*	-33%	5%	26%	-6%	-6%
Cc1cc(C)c2oc(-c3cccc(NC(=O)c4ccccc4[N+](=O)[O-])c3)nc2c1	.	.	.	-5%	.	.
CCOC(=O)CSc1nnc(CNC(=O)c2ccccc2OC)n1-c1ccc(OC)cc1	-43%	-10%	12%	3%	0%	-4%
CC1=NN(c2cccc(C(=O)O)c2)C(=O)/C1=C\C=C\c1ccco1	7.9µM*	8.9µM*	13µM*	-17%	10µM*	8.4µM*
Cc1cccc(N2CCN(S(=O)(=O)c3ccc4c(c3)CCN4C(=O)CCC(=O)O)CC2C)c1 (stereo not given)	?	56µM*	?	-2%	?	-12%
O=c1[nH]c(C2CCCN(S(=O)(=O)c3ccccc3)C2)nc2c1nnn2Cc1cccc(Cl)c1 (stereo not given)	-1%	-10%	31%	0%	-13%	-9%
O=c1[nH]ncc(N2CCCCCC2)c1Cl	?	1%	33%	1%	-3%	-1%
CC(=O)c1cccc(OCC(O)CNCC2CCCCC2)c1 (stereo not given)	-5%	8.9µM*	71µM*	?	56µM*	-2%
CSc1ccccc1NC(=O)CN(C)CC(=O)Nc1ccc(N2CCOCC2)cc1	23%[59 µM]	-2%	40%	41%	-21%	-5%
CSc1ncccc1C(=O)NC1CCCCCCC1	9%	2%	22%	12%	1%	-19%
Cc1ccc2c(c1C)-c1c(ccc(C)c1C)C(=O)C2=O	.	50µM*	16µM*	?	.	19µM*
S=C(Nc1ccc2cn[nH]c2c1)Nc1ccc(Cl)cc1Cl	28µM*	?	-22%	?	?	15µM*
CC(C)(C)C(CCl)C(=O)NN=C(c1ccccc1)c1ccccc1 (stereo not given)	-29%[2.33 µM]	100µM*	49%	-22%	?	-17%
O=[N+]([O-])c1cccc(N=Cc2ccc(C#Cc3ccccc3)cc2)c1	.	.	.	7%	.	.
NNc1ccc2c(C(F)(F)F)cc(C(F)(F)F)nc2n1	35µM*	-27%	40%	0%	-11%	1%
CC(C)[C@H]1CN=C2N(CCNC(=O)CCC3CCCCC3)[C@H](Cc3ccc(O)cc3)CN21	-109%[59 µM]	?	-13%	?	-23%	27µM*
CN(C)S(=O)(=O)c1ccc(NCC2COc3ccccc3O2)c([N+](=O)[O-])c1 (stereo not given)	?	25µM*	?	-12%	?	30µM*
O=C(COc1cccc2cccnc12)N/N=C/c1cccn1-c1ccc(F)cc1	35µM*	20µM*	?	9%	28µM*	-8%
Cc1ccc(OCCNC(=O)c2ccc(C)o2)cc1	9%[12.7 µM]	-16%	21%	343%	-7%	-4%
CC(=O)Nc1ccc(S(=O)(=O)N2CCN(Cc3cccs3)CC2)cc1	18µM*	-99%	32µM*	?	35µM*	4%
Cc1oc(-c2ccccc2)nc1CS(=O)CC(=O)N1CCc2ccccc2C1 (stereo not given)	22µM*	-22%	29%	?	-24%	?
C/C(=N\NC(=O)CCC(=O)NCc1ccccc1)c1ccco1	8%	12%	47%	18%	-15%	3%
COc1ccc(-c2noc3c2-c2nc(-c4ccccc4F)sc2CC3)cc1	22µM*	-6%	33%	40µM*	-7%	-29%
